This is an account of results in PubChem BioAssay (NCATS).

Where “and” joins values, the source holds several entries; their conditions need not be identical. Equal entries are not always repeated. Records with an inconclusive call do not appear. Where a call stands in place of a potency, no number is given. Where a structure was tested more than once in an assay, its records may differ in their call. Calls of active or inactive are those of the source. Calls follow the shape of the full dose curve.

A short description of the first assay: Cytotoxicity counterscreen for inhibitors of SARS-CoV-2 cell entry (AID 1645845). Also: nearly all actives have a fitted effect of over 50% in size. The settings on record: cell viability (SARS-CoV-2 entry assay cells); series mostly up to 57.1 µM. The method in brief:
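HEK293-ACE2 cells (Expi293F stably expressing human ACE2) seeded overnight, then compound for 1 h plus 48 h at 37C. Viability as ATP content by luminescence; normalized to wells with cells and media-only wells.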
For `CCCCN(CCCC)CCCOC(=O)c1ccc(N)cc1`, the Potency result is “inactive”.
Take `O=C(Oc1ccccc1C(=O)O)c1ccccc1O`: the Potency entry was “inactive”.
Same read-out and setting: the value for `C[C@@H]1[C@H](O)[C@@H](C)/C=C/C=C\C=C\C=C\C=C\C=C\C=C\[C@H](O[C@@H]2O[C@H](C)[C@@H](O)[C@H](N)[C@@H]2O)C[C@@H]2O[C@](O)(C[C@@H](O)C[C@@H](O)[C@H](O)CC[C@@H](O)C[C@@H](O)CC(=O)O[C@H]1C)C[C@H](O)[C@H]2C(=O)O` (stereo in doubt) was “inactive”; that for `Cc1ccccc1N1CCN(CCc2nnc3n2CCCC3)CC1` was “inactive”; that for `CN(C)C(=O)COC(=O)Cc1ccc(OC(=O)c2ccc(N=C(N)N)cc2)cc1` was “inactive”.
`CCC(Cc1c(I)cc(I)c(N)c1I)C(=O)O` (configuration not stated): the Potency entry is “inactive”.
Still for that read-out and setting: the value for `O=C(C1CCCCC1)N1CC(=O)N2CCCc3ccccc3C2C1` (configuration not stated) was “inactive”; that for `O=C(O)CCCCCCCC(=O)O` was “inactive”; that for `CCCCCCCCCCC[C@@H](C[C@@H]1OC(=O)[C@H]1CCCCCC)OC(=O)[C@H](CC(C)C)NC=O` was “inactive”.
On to `NC[C@H]1O[C@H](O[C@H]2[C@H](O)[C@@H](O[C@H]3O[C@H](CO)[C@@H](O)[C@H](N)[C@H]3O)[C@H](N)C[C@@H]2N)[C@H](O)[C@@H](O)[C@@H]1O`, for which the outcome was “inactive [at 5.25 µM]”.
In the case of `O=C(CS(=O)Cc1ccco1)NC/C=C\COc1cc(CN2CCCCC2)ccn1` (configuration not stated), the Potency result is “inactive”.
Still for that read-out and setting: under `Oc1ccc(OCc2ccccc2)cc1` stands “inactive”; under `NC(CS)C(=O)O` (configuration not stated), “inactive”.
Consider `O=C(c1ccccc1)c1ccccc1`, for which the Potency result was “inactive”.
On to `NS(=O)(=O)c1cc(Cl)c(Cl)c(S(N)(=O)=O)c1`, for which the Potency result is “inactive”.
As to `COC(=O)/C=C\C(=O)OC`, the Potency result was “inactive”.
With `Oc1cccc(O)c1`, the Potency entry was “inactive”.
As for `CC(C)(CO)[C@@H](O)C(=O)NCCCO`, the Potency result is “inactive”.
Regarding `C[N+](C)(C)CCCCCC[N+](C)(C)C`, the Potency result is “inactive”.
As to `COc1cc(C)c(/C=C/C(C)=C/C=C/C(C)=C/C(=O)O)c(C)c1C`, the Potency result was “inactive”.
Turning to `CCOC(=O)Oc1ccc(CCNC(=O)[C@H](CCSC)NC(C)=O)cc1OC(=O)OCC`, the Potency entry is “inactive”.
Turning to `O=C(O)CSCC(=O)NC1CCSC1=O` (configuration not stated), the Potency entry is “inactive”.
Take `COc1ccc2cc1Oc1cc3c(cc1OC)CC[N+](C)(C)[C@H]3Cc1ccc(cc1)Oc1c(OC)c(OC)cc3c1[C@@H](C2)[N+](C)(C)CC3`: the Potency result is “inactive”.
The same measure, in the same setting: under `CC(=O)CC/C=C(\C)CC/C=C(\C)CC/C=C(\C)CCC=C(C)C` stands “inactive”.
Turning to `CC(C)(Oc1ccc(C2CC2(Cl)Cl)cc1)C(=O)O` (configuration not stated), the Potency result was “inactive”.
Take `CCCCOC(=O)c1ccc(N)cc1`: the Potency result was “inactive”.
Consider `C[C@]12CCC(=O)C=C1CC[C@H]1[C@@H]3CC[C@](O)(C(=O)CO)[C@@]3(C)C[C@H](O)[C@@]12F`, for which the Potency entry was “inactive”.
For the compound `CCCCCC[C@@H](CCC)C(=O)O`, the Potency result is “inactive”.
Turning to `NC(CO)(CO)CO`, the Potency entry is “inactive”.
For `NC(N)=NCCN1CCCCCCC1`, the activity change, negative = cytotoxicity was 0.589% [at 0.702 µM] (inactive).
As to `O=C1[C@@H]2[C@H]3CC[C@H](C3)[C@@H]2C(=O)N1CCCCN1CCN(c2ncccn2)CC1`, the Potency result is “inactive”.
In the case of `C[C@]12C=CC(=O)C=C1[C@@H](F)C[C@@H]1[C@@H]2[C@@H](O)C[C@@]2(C)[C@H]1CC[C@]2(O)C(=O)CO`, the Potency result was “inactive”.
With `C[C@@H](O)[C@H]1C(=O)N2C(C(=O)O)=C(SCCN=CN)C[C@H]12`, the Potency result was “inactive”.
Consider `CC(C)[C@H](N)C(=O)OCCOCn1cnc2c(=O)[nH]c(N)nc21`, for which the Potency result is “inactive”.
On the same count and under the same terms, the value for `Cc1noc(NS(=O)(=O)c2ccc(N)cc2)c1C` was “inactive”; that for `COc1cc(C(=O)NC2CCCNC2)cc(OC)c1OC` (configuration not stated) was “inactive”.
On to `COc1cc(C)nc(-n2nc(C)cc2OC)n1`, for which the Potency result is “inactive”.
On to `CC(=O)c1ccc(S(=O)(=O)NC(=O)NC2CCCCC2)cc1`, for which the Potency entry is “inactive”.

Another assay is described as follows: Primary qHTS to identify inhibitors of SARS-CoV-2 cell entry (AID 1645846). Also: nearly all actives have a fitted effect of over 45% in size. Also: potency is read from the fitted curve at half-maximal effect. The settings on record: SARS-CoV-2 pseudovirus cell entry assay, luminescence; activity change, negative = inhibition: at 57.1 µM (top of the series) unless noted; series mostly up to 57.1 µM. The method in brief: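 Using luciferase-reporting pseudoviruses carrying Wuhan-Hu-1 spike, the screen tracks entry into stably ACE2-expressing cells over 48 hr. Activity is expressed relative to spike particles versus particles lacking any fusion protein.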
A general note: Quantitative high-throughput screening tests each substance at several concentrations.
In the case of `CCCCN(CCCC)CCCOC(=O)c1ccc(N)cc1`, the activity change, negative = inhibition is -17.6%.
Turning to `O=C(Oc1ccccc1C(=O)O)c1ccccc1O`, the activity change, negative = inhibition is -27.2%.
For the compound `C[C@@H]1[C@H](O)[C@@H](C)/C=C/C=C\C=C\C=C\C=C\C=C\C=C\[C@H](O[C@@H]2O[C@H](C)[C@@H](O)[C@H](N)[C@@H]2O)C[C@@H]2O[C@](O)(C[C@@H](O)C[C@@H](O)[C@H](O)CC[C@@H](O)C[C@@H](O)CC(=O)O[C@H]1C)C[C@H](O)[C@H]2C(=O)O` (stereo in doubt), the Potency result is “inactive”.
`Cc1ccccc1N1CCN(CCc2nnc3n2CCCC3)CC1`: the Potency entry is “inactive”.
With `CN(C)C(=O)COC(=O)Cc1ccc(OC(=O)c2ccc(N=C(N)N)cc2)cc1`, the activity change, negative = inhibition is -4.53% and -0.733%.
Regarding `CCC(Cc1c(I)cc(I)c(N)c1I)C(=O)O` (configuration not stated), the Potency result is “inactive”.
`O=C(C1CCCCC1)N1CC(=O)N2CCCc3ccccc3C2C1` (configuration not stated): the activity change, negative = inhibition was 0.685%.
With `O=C(O)CCCCCCCC(=O)O`, the Potency result was “inactive”.
In the case of `CCCCCCCCCCC[C@@H](C[C@@H]1OC(=O)[C@H]1CCCCCC)OC(=O)[C@H](CC(C)C)NC=O`, the activity change, negative = inhibition was determined as 0.353%.
The same measure, in the same setting: under `NC[C@H]1O[C@H](O[C@H]2[C@H](O)[C@@H](O[C@H]3O[C@H](CO)[C@@H](O)[C@H](N)[C@H]3O)[C@H](N)C[C@@H]2N)[C@H](O)[C@@H](O)[C@@H]1O` stands -26.4% [at 5.25 µM].
Take `O=C(CS(=O)Cc1ccco1)NC/C=C\COc1cc(CN2CCCCC2)ccn1` (configuration not stated): the Potency result is “inactive”.
On to `Oc1ccc(OCc2ccccc2)cc1`, for which the Potency entry was “inactive and 3.16 µM (active)”.
Regarding `NC(CS)C(=O)O` (configuration not stated), the activity change, negative = inhibition is -4.89%.
`O=C(c1ccccc1)c1ccccc1`: the Potency entry is “inactive”.
Regarding `NS(=O)(=O)c1cc(Cl)c(Cl)c(S(N)(=O)=O)c1`, the activity change, negative = inhibition is -0.105%.
With `COC(=O)/C=C\C(=O)OC`, the activity change, negative = inhibition is -18.2%.
Turning to `Oc1cccc(O)c1`, the Potency result is “inactive”.
The same measure, in the same setting: the value for `CC(C)(CO)[C@@H](O)C(=O)NCCCO` was “inactive”.
Take `C[N+](C)(C)CCCCCC[N+](C)(C)C`: the activity change, negative = inhibition was -3.21%.
The same measure, in the same setting: under `COc1cc(C)c(/C=C/C(C)=C/C=C/C(C)=C/C(=O)O)c(C)c1C` stands -1.85%.
In the case of `CCOC(=O)Oc1ccc(CCNC(=O)[C@H](CCSC)NC(C)=O)cc1OC(=O)OCC`, the Potency entry was “inactive”.
On to `O=C(O)CSCC(=O)NC1CCSC1=O` (configuration not stated), for which the Potency entry is “inactive” and the activity change, negative = inhibition is -0.451%.
Regarding `COc1ccc2cc1Oc1cc3c(cc1OC)CC[N+](C)(C)[C@H]3Cc1ccc(cc1)Oc1c(OC)c(OC)cc3c1[C@@H](C2)[N+](C)(C)CC3`, the Potency entry is “inactive”.
For the compound `CC(=O)CC/C=C(\C)CC/C=C(\C)CC/C=C(\C)CCC=C(C)C`, the activity change, negative = inhibition is -24.7%.
`CC(C)(Oc1ccc(C2CC2(Cl)Cl)cc1)C(=O)O` (configuration not stated): the Potency result is “inactive”.
On the same count and under the same terms, under `CCCCOC(=O)c1ccc(N)cc1` stands “inactive”.
As to `C[C@]12CCC(=O)C=C1CC[C@H]1[C@@H]3CC[C@](O)(C(=O)CO)[C@@]3(C)C[C@H](O)[C@@]12F`, the activity change, negative = inhibition was -15.9%.
Turning to `CCCCCC[C@@H](CCC)C(=O)O`, the Potency entry was “inactive”.
With `NC(CO)(CO)CO`, the Potency entry is “inactive”.
Turning to `NC(N)=NCCN1CCCCCCC1`, the outcome was “inactive [at 0.702 µM]”.
In the case of `O=C1[C@@H]2[C@H]3CC[C@H](C3)[C@@H]2C(=O)N1CCCCN1CCN(c2ncccn2)CC1`, the activity change, negative = inhibition was -0.993%.
For the compound `C[C@]12C=CC(=O)C=C1[C@@H](F)C[C@@H]1[C@@H]2[C@@H](O)C[C@@]2(C)[C@H]1CC[C@]2(O)C(=O)CO`, the Potency result is “inactive”.
Regarding `C[C@@H](O)[C@H]1C(=O)N2C(C(=O)O)=C(SCCN=CN)C[C@H]12`, the Potency entry was “inactive”.
Regarding `CC(C)[C@H](N)C(=O)OCCOCn1cnc2c(=O)[nH]c(N)nc21`, the activity change, negative = inhibition was -28.1%.
The same measure, in the same setting: under `Cc1noc(NS(=O)(=O)c2ccc(N)cc2)c1C` stands -11.7%; under `COc1cc(C(=O)NC2CCCNC2)cc(OC)c1OC` (configuration not stated), -15.8%.
Turning to `COc1cc(C)nc(-n2nc(C)cc2OC)n1`, the Potency result is “inactive”.
On to `CC(=O)c1ccc(S(=O)(=O)NC(=O)NC2CCCCC2)cc1`, for which the activity change, negative = inhibition worked out at 4.85%.
